Measured values taken from the supplement of paper PMC3414501.
Structures can show the parent of a compound that is named as a salt.

The molecules below were run on S. cerevisiae BY4741 (wild-type), vegetative growth in YPD (assay: growth sensitivity score (doubling time z-score vs DMSO controls); higher = slower growth, strongly negative scores also mark growth inhibition (complete suppression), active = hit call of the paper). Conditions: stock concentration (mM, diluted 1:100): 10; in the data active = 2 or more and inactive = the rest.
Procedure, shortened: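 Yeast (Saccharomyces cerevisiae BY4741 and AD1-9) was grown in rich medium in microtiter plates from a starting OD600 of 0.065, with optical density read every 15 min over 24 hours. The growth sensitivity score was the difference between compound and solvent-only means, divided by the solvent-only standard deviation. Every experiment had eight solvent-only wells.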

Compound | growth sensitivity score
C[C@]12CC[C@H](O)CC1=CC[C@@H]1[C@@H]2CC[C@]2(C)C(=O)CC[C@@H]12 [Dehydroepiandrosterone] | 7.64 (active)
c1ccc(Cn2ccnc2)cc1 [1-Benzylimidazole] | -1.22 (inactive)
O=C(O)C(Cl)Cl [Dichloroacetic acid] | -0.8 (inactive)
C#CCN(C)[C@H](C)Cc1ccccc1 [Selegiline] | 0.07 (inactive)
COc1cc2c(cc1OC)[C@@]13CCN4CC5=CCO[C@H]6CC(=O)N2[C@H]1[C@H]6[C@H]5C[C@H]43 [Brucine] | 0.41 (inactive)
CC(C)[C@]12O[C@H]1[C@@H]1O[C@]13[C@]1(O[C@H]1C[C@H]1C4=C(CC[C@@]13C)C(=O)OC4)[C@@H]2O [Triptolide] | -0.92 (inactive)
Oc1ccc2c3c1O[C@H]1[C@@H](O)CC[C@@]4(O)[C@@H](C2)N(CC2CCC2)CC[C@]314 [Nalbuphine] | -0.96 (inactive)
CNC(=O)Oc1ccc2c(c1)[C@]1(C)CCN(C)[C@@H]1N2C [Physostigmine] | -1.51 (inactive)
C[C@]12Cc3c[nH]nc3C[C@@H]1CC[C@@H]1[C@@H]2CC[C@@]2(C)[C@H]1CC[C@]2(C)O [Stanozolol] | 1.13 (inactive)
c1ccc2c(c1)Nc1ccccc1S2 [Phenothiazine] | 5.99 (active)
OC1CCCCC1N1CCC(c2ccccc2)CC1 (stereo not drawn) [Vesamicol hydrochloride] | -0.16 (inactive)
Oc1ccc2c3c1O[C@H]1c4[nH]c5ccccc5c4C[C@@]4(O)[C@@H](C2)N(CC2CC2)CC[C@]314 [Naltrindole] | -1.11 (inactive)
CN1C(=O)CN=C(c2ccccc2)c2cc(Cl)ccc21 [Diazepam] | 2.97 (active)
CNCC(O)c1ccc(O)cc1 (stereo not drawn) [Synephrine] | -1.07 (inactive)
NC(=O)C[S+]([O-])C(c1ccccc1)c1ccccc1 (stereo not drawn) [Modafinil] | -1.13 (inactive)

Same assay, conditions: stock concentration (mM, diluted 1:100): 10.1

Compound | growth sensitivity score
C[C@]12CC[C@H](O)CC1=CC[C@@H]1[C@@H]2CC[C@@]2(C)[C@H]1CC[C@]2(C)O [Methylandrostenediol] | 0.35 (inactive)
CCOC(=O)c1cncn1[C@H](C)c1ccccc1 [Etomidate] | 2.21 (active)
NC(=O)OCCCc1ccccc1 [Phenprobamate] | 0.48 (inactive)
